# In PubChem BioAssay (NCATS):
# Records with an inconclusive call do not appear. Entries that show only a call come without a potency. The source made the active and inactive calls. Calls come from the whole dose curve; as a rule, active = well fitted curve in the direction sought with a large enough effect; inconclusive = small, poorly fitted or top-dose-only effect, or another doubt; inactive = no such curve, though single readings can be large; an effect the other way counts as inactive or inconclusive.
# What was measured:
# [1] = NS1 protein of Zika virus - qHTS assay to identify small molecule inhibitors in human HEK 293 cells (AID 1347053); note: nearly all actives have a fitted effect of over 55% in size; note: potency is the fitted concentration of half-maximal effect
# Procedure, shortened: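 Following 20 h seeding, HEK 293 cells took compound, then 1 h later ZIKV MR766 (MOI = 0.5). Incubation ran 24 h at 37 C before TR-FRET detection of NS1; a drop in signal indicates inhibition.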
# [2] = qHTS of pediatric cancer cell lines to identify multiple opportunities for drug repurposing: Primary screen for TC32 cells (AID 1347089); note: nearly all actives have a fitted effect of over 60% in size; note: potency is the fitted concentration of half-maximal effect
# Procedure, shortened: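 In the primary qHTS, MIPE compounds were tested at 11 concentrations (0.78 nM to 46 µM) and NPC compounds at 8 (0.59 nM to 46 µM) on TC32 cells for 48 h. CellTiter-Glo luminescence gave viability.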
# [3] = qHTS of pediatric cancer cell lines to identify multiple opportunities for drug repurposing: Primary screen for DAOY cells (AID 1347090); note: nearly all actives have a fitted effect of over 55% in size; note: potency is the fitted concentration of half-maximal effect
# Procedure, shortened: (§1)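 Eight- or eleven-point concentration series, 48 h treatment at 37 degrees C in growth media; readout CellTiter-Glo luminescence. Potency and efficacy were taken from the concentration-response curves.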
# [4] = qHTS of pediatric cancer cell lines to identify multiple opportunities for drug repurposing: Primary screen for SJ-GBM2 cells (AID 1347091); note: potency is the fitted concentration of half-maximal effect
# Procedure, shortened: as §1
# [5] = qHTS of pediatric cancer cell lines to identify multiple opportunities for drug repurposing: Primary screen for A673 cells (AID 1347092); note: nearly all actives have a fitted effect of over 45% in size; note: potency is the fitted concentration of half-maximal effect
# Procedure, shortened: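 48 h compound exposure, A673, 500-1,000 cells/well, 37 degrees C/5% CO2. MIPE: 11-point, 0.78 nM-46 µM; NPC: 8-point, 0.59 nM-46 µM (final). Readout CellTiter-Glo luminescence after 15 min RT.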
# [6] = qHTS of pediatric cancer cell lines to identify multiple opportunities for drug repurposing: Primary screen for SK-N-MC cells (AID 1347093); note: potency is the fitted concentration of half-maximal effect
# Procedure, shortened: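 Metabolically active cells were quantified by ATP-dependent luminescence (CellTiter-Glo, 15 min at room temperature) following 48 h treatment. Cells had been plated at 500-1,000 per well and settled for 5 h beforehand.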
# [7] = qHTS of pediatric cancer cell lines to identify multiple opportunities for drug repurposing: Primary screen for BT-37 cells (AID 1347094); note: potency is the fitted concentration of half-maximal effect
# Procedure, shortened: (§2)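 CRCs from 8- or 11-point titrations (lowest final 0.59 nM NPC, 0.78 nM MIPE). Cell viability: CellTiter-Glo after 48 h incubation, 15 min room-temperature development, luminescence imaging.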
# [8] = qHTS of pediatric cancer cell lines to identify multiple opportunities for drug repurposing: Primary screen for NB-EBc1 cells (AID 1347095); note: potency is the fitted concentration of half-maximal effect
# Procedure, shortened: as §2
# [9] = qHTS of pediatric cancer cell lines to identify multiple opportunities for drug repurposing: Primary screen for Saos-2 cells (AID 1347097); note: nearly all actives have a fitted effect of over 40% in size
# Procedure, shortened: as §2
# [10] = qHTS of pediatric cancer cell lines to identify multiple opportunities for drug repurposing: Primary screen for SK-N-SH cells (AID 1347098); note: nearly all actives have a fitted effect of over 65% in size; note: potency is the fitted concentration of half-maximal effect
# Procedure, shortened: (§3)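 Cells (500-1,000/well) rested 5 h, then received compounds for 48 h; metabolically active cells were measured by CellTiter-Glo luminescence. Final concentrations spanned up to 46 µM (MIPE, 11-point) or 0.59 nM-46 µM (NPC, 8-point) in primary screens, 11-point in follow-ups.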
# [11] = qHTS of pediatric cancer cell lines to identify multiple opportunities for drug repurposing: Primary screen for NB1643 cells (AID 1347099); note: nearly all actives have a fitted effect of over 50% in size; note: potency is the fitted concentration of half-maximal effect
# Procedure, shortened: as §2
# [12] = qHTS of pediatric cancer cell lines to identify multiple opportunities for drug repurposing: Primary screen for LAN-5 cells (AID 1347100); note: potency is the fitted concentration of half-maximal effect
# Procedure, shortened: (§4)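 Cells (500-1,000/well) in growth media were settled 5 h at 37 degrees C, then given compounds for 48 h. Viability was read as CellTiter-Glo luminescence. Primary runs used MIPE at 11 points (0.78 nM-46 µM) and NPC at 8 points (0.59 nM-46 µM); follow-ups used 11 points.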
# [13] = qHTS of pediatric cancer cell lines to identify multiple opportunities for drug repurposing: Primary screen for BT-12 cells (AID 1347101); note: nearly all actives have a fitted effect of over 25% in size; note: potency is the fitted concentration of half-maximal effect
# Procedure, shortened: as §3
# [14] = qHTS of pediatric cancer cell lines to identify multiple opportunities for drug repurposing: Primary screen for Rh18 cells (AID 1347102); note: nearly all actives have a fitted effect of over 65% in size
# Procedure, shortened: as §4
# [15] = qHTS of pediatric cancer cell lines to identify multiple opportunities for drug repurposing: Primary screen for OHS-50 cells (AID 1347103); note: nearly all actives have a fitted effect of over 40% in size; note: potency is the fitted concentration of half-maximal effect
# Procedure, shortened: as §3
# [16] = qHTS of pediatric cancer cell lines to identify multiple opportunities for drug repurposing: Primary screen for U-2 OS cells (AID 1347096); note: nearly all actives have a fitted effect of over 50% in size
# Procedure, shortened: as §4
Structure (SMILES),Potency [1],Potency [2],Potency [3],Potency [4],Potency [5],Potency [6],Potency [7],Potency [8],Potency [9],Potency [10],Potency [11],Potency [12],Potency [13],Potency [14],Potency [15],Potency [16]
CCN(CC)CCNC(=O)COc1ccc(OC)cc1,inactive,inactive,inactive,inactive,inactive,inactive,inactive,inactive,inactive,inactive,inactive,inactive,inactive,inactive,inactive,
CCOc1ccccc1OCCN[C@H](C)Cc1ccc(OC)c(S(N)(=O)=O)c1,inactive,inactive,inactive,inactive,inactive,inactive,inactive,inactive,inactive,inactive,,inactive,,,inactive,
CNCCc1ccccn1,inactive,inactive,inactive,inactive,inactive,inactive,inactive,inactive,,inactive,inactive,inactive,,inactive,inactive,inactive
CCc1ccc(C(=O)C(C)CN2CCCCC2)cc1 (configuration not stated),inactive,inactive,inactive,inactive,inactive,inactive,inactive,inactive,,,inactive,inactive,inactive,inactive,inactive,inactive
CCCCCCCCCCCCCCCC(=O)O,inactive,inactive,inactive,inactive,inactive,inactive,inactive,inactive,inactive,inactive,inactive,inactive,,,inactive,
CCCCC(CC)COC(=O)c1ccc(N(C)C)cc1 (configuration not stated),inactive,inactive,inactive,inactive,inactive,inactive,inactive,inactive,inactive,inactive,inactive,inactive,inactive,inactive,inactive,
CCOC(=O)Nc1ccc2c(c1)N(C(=O)CCN1CCOCC1)c1ccccc1S2,inactive,inactive,inactive,inactive,inactive,inactive,inactive,inactive,,inactive,inactive,inactive,inactive,,inactive,inactive
NC(=O)c1ccccc1O,inactive,inactive,inactive,inactive,inactive,inactive,inactive,inactive,,inactive,,inactive,inactive,inactive,inactive,inactive
CC(=O)NCCCCCC(=O)O,inactive,inactive,inactive,inactive,inactive,inactive,inactive,inactive,,inactive,inactive,inactive,inactive,inactive,inactive,inactive
CC(C)Nc1cccnc1N1CCN(C(=O)c2cc3cc(NS(C)(=O)=O)ccc3[nH]2)CC1,inactive,inactive,inactive,inactive,inactive,inactive,,inactive,inactive,inactive,inactive,inactive,inactive,inactive,,inactive
CC1(COc2ccc(CC3SC(=O)NC3=O)cc2)CCCCC1 (configuration not stated),inactive,inactive,inactive,inactive,inactive,inactive,inactive,inactive,,,inactive,inactive,,inactive,5500 nM (active),
C[C@@H](O)[C@H]1C(=O)N2C(C(=O)O)=C([C@H]3CCCO3)S[C@H]12,inactive,inactive,inactive,inactive,inactive,inactive,inactive,inactive,inactive,inactive,inactive,inactive,inactive,,inactive,
O=C(O)CCc1nc2ccccc2[nH]1,inactive,inactive,inactive,inactive,inactive,inactive,inactive,inactive,inactive,,inactive,inactive,inactive,inactive,inactive,inactive
C=CCN1CCc2nc(N)sc2CC1,inactive,inactive,inactive,inactive,inactive,inactive,,inactive,inactive,inactive,inactive,inactive,inactive,inactive,inactive,inactive
COc1cc(O)c(C(=O)c2ccccc2)cc1S(=O)(=O)O,inactive,inactive,inactive,inactive,inactive,inactive,,inactive,inactive,inactive,inactive,inactive,inactive,inactive,inactive,inactive
C/C=C/c1ccc(O)c(OC)c1,inactive,inactive,inactive,inactive,inactive,inactive,inactive,inactive,inactive,inactive,inactive,inactive,,inactive,inactive,
CCNC(=O)NCc1cccc(Cl)c1,inactive,inactive,inactive,inactive,inactive,inactive,inactive,inactive,,inactive,inactive,inactive,inactive,inactive,inactive,inactive
Nc1nc(Cl)nc2c1ncn2[C@@H]1O[C@H](CO)[C@@H](O)[C@@H]1F,4.47 µM (active),264 nM (active),422 nM (active),26.6 nM (active),422 nM (active),29.9 nM (active),309 nM (active),211 nM (active),,,,335 nM (active),,inactive,195 nM (active),

Structure (SMILES),Potency [1],Potency [2],Potency [3],Potency [4],Potency [5],Potency [6],Potency [7],Potency [8],Potency [9],Potency [10],Potency [11],Potency [12],Potency [13],Potency [14],Potency [15],Potency [16]
CCOc1cc(OCC)c(C(=O)CCC(=O)O)cc1OCC,inactive,inactive,inactive,inactive,inactive,inactive,,inactive,inactive,inactive,inactive,inactive,inactive,inactive,inactive,inactive
Cc1cccc(C)c1NC(=O)c1ccccc1C(=O)O,inactive,inactive,inactive,inactive,inactive,inactive,,inactive,inactive,inactive,inactive,inactive,inactive,inactive,inactive,inactive
CCC1Nc2cc(Cl)c(S(N)(=O)=O)cc2S(=O)(=O)N1 (configuration not stated),inactive,inactive,inactive,inactive,inactive,inactive,inactive,inactive,,inactive,inactive,inactive,inactive,inactive,inactive,inactive
COc1cc(C(=S)N2CCOCC2)ccc1O,inactive,inactive,inactive,inactive,inactive,inactive,inactive,inactive,inactive,,inactive,inactive,inactive,inactive,inactive,inactive
CCNC(=O)/C=C/c1cccc(Br)c1,inactive,inactive,inactive,inactive,inactive,inactive,inactive,inactive,,inactive,inactive,inactive,inactive,,,inactive
O=C(O)Cc1csc(-c2ccc(Cl)cc2)n1,inactive,inactive,inactive,inactive,inactive,inactive,,inactive,inactive,inactive,inactive,inactive,inactive,inactive,inactive,inactive
NS(=O)(=O)c1cc2c(cc1Cl)NC(CC1CCCC1)NS2(=O)=O (configuration not stated),inactive,inactive,inactive,inactive,inactive,inactive,inactive,inactive,inactive,inactive,inactive,inactive,,inactive,,
C[C@H]1O[C@@H](O[C@H]2CC[C@@]3(C)[C@H](CC[C@@H]4[C@@H]3C[C@@H](O)[C@]3(C)[C@@H](C5=CC(=O)OC5)CC[C@]43O)C2)C[C@H](O)[C@@H]1O[C@H]1C[C@H](O)[C@H](O[C@H]2C[C@H](O)[C@H](O[C@@H]3O[C@H](CO)[C@@H](O)[C@H](O)[C@H]3O)[C@@H](C)O2)[C@@H](C)O1,inactive,374 nM (active),266 nM (active),84.1 nM (active),266 nM (active),168 nM (active),123 nM (active),188 nM (active),,386 nM (active),668 nM (active),237 nM (active),309 nM (active),,219 nM (active),
CN1CCN(c2cc3c(cc2F)c(=O)c(C(=O)O)cn3-c2ccc(F)cc2)CC1,inactive,inactive,inactive,inactive,inactive,inactive,inactive,inactive,inactive,inactive,inactive,inactive,inactive,inactive,inactive,
CCCCN1C[C@H](O)[C@@H](O)[C@H](O)[C@H]1CO,inactive,inactive,inactive,inactive,inactive,inactive,inactive,inactive,,inactive,inactive,inactive,inactive,inactive,inactive,inactive
CCC(C(=O)OCCOCCN(CC)CC)c1ccccc1 (configuration not stated),inactive,inactive,inactive,inactive,inactive,inactive,inactive,inactive,,inactive,inactive,inactive,inactive,inactive,inactive,inactive
CCOC(=O)c1ccc(N)cc1,inactive,inactive,inactive,inactive,inactive,inactive,inactive,inactive,,inactive,inactive,inactive,,inactive,,
c1ccc(-c2nc[nH]c2-c2ccccc2)cc1,inactive,inactive,inactive,inactive,inactive,inactive,inactive,inactive,,inactive,inactive,inactive,inactive,,,inactive
CC(=O)O[C@]1(C(C)=O)CC[C@H]2[C@@H]3C=C(C)C4=CC(=O)CC[C@]4(C)[C@H]3CC[C@@]21C,inactive,inactive,inactive,inactive,inactive,inactive,inactive,inactive,inactive,inactive,,inactive,,inactive,,
Nc1ccc(S(=O)(=O)NCc2ccccc2)cc1,inactive,inactive,inactive,inactive,inactive,inactive,,inactive,inactive,inactive,inactive,inactive,inactive,inactive,inactive,inactive
COc1ccc(C(=O)c2ccccc2O)c(O)c1,inactive,inactive,inactive,inactive,inactive,inactive,inactive,inactive,,,inactive,inactive,inactive,inactive,,inactive
C=C[C@H]1CN2CC[C@H]1C[C@H]2[C@H](O)c1ccnc2ccc(OC)cc12,inactive,inactive,inactive,inactive,inactive,inactive,inactive,inactive,inactive,,inactive,inactive,inactive,inactive,,
CC(=O)Nc1ccc(S(=O)(=O)Nc2ccc([N+](=O)[O-])cc2)cc1,inactive,inactive,inactive,inactive,inactive,inactive,inactive,inactive,inactive,,inactive,,inactive,inactive,inactive,inactive
